# An excerpt weighted towards active compounds, which were near 19% of everything screened.
# DT40 TDP1 CPT: growth inhibition of DT40 Tdp1-/-;hTDP1 cells with camptothecin (screen for TDP1 inhibitors). chicken DT40 Tdp1-/-;hTDP1 cells + 20 nM CPT, ATP luminescence, 48 h. Potency, µM (top dose mostly 46.2 µM), inactives show at the highest dose activity change, negative = growth inhibition, most hits filed as inhibitors. 12% of 420,000 active. AID 686979; further: potency means the concentration at half of the fitted maximal effect; nearly all actives have a fitted effect of over 55% in size
#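 Cell growth measured by CellTiter-Glo luminescence after a minimum 48 h, 37 C compound exposure with 20 nM CPT in Tdp1-knockout DT40 cells stably expressing hTDP1, seeded 400/well; qHTS titration format.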
# HT1080NT lethal: kills 2HG-producing HT-1080-NT fibrosarcoma cells; HT-1080-NT fibrosarcoma viability, CellTiter-Glo ATP luminescence, 48 h; Potency, µM (highest dose often 46.1 µM), for inactives: top-dose activity, negative = less viability, most hits filed as cytotoxic; 1.6% of 360,000 active; AID 686970;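 further: NT is the 2HG producing partner of a matched IDH1 knockdown line; potency means the concentration at half of the fitted maximal effect; 0% = DMSO-treated cells and -100% = media-only wells without cells; nearly all actives have a fitted effect of over 55% in size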
#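 A 48-hour cytotoxicity screen used HT-1080-NT cells plated 2 hours before compound delivery. ATP-based CellTiter-Glo luminescence measured viability, normalized to DMSO and no-cell controls.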
# uPA surface inh: inhibitors of cell surface uPA generation. cell surface uPA generation assay, qHTS. Potency, µM (highest dose often 38.3 µM), for inactives: top-dose activity change, negative = inhibition, actives largely listed as inhibitors. 0.31% of 330,000 active. AID 540303; active means well fitted inhibition curve with a large enough effect; inconclusive means small, poorly fitted or top-dose-only effect; inactive means no such curve, though single readings can be large or run the other way; tested in mouse RAW 264.7 cells; further: potency means the concentration at half of the fitted maximal effect; nearly all actives have a fitted effect of over 55% in size
# HT1080 IDH1KD tx: toxicity to HT-1080 IDH1 knockdown cells (counter line). HT-1080 IDH1 knockdown viability, ATP luminescence, 48 h. Potency, µM (top dose mostly 46.1 µM), inactives show top-dose activity, negative = toxicity, most hits filed as cytotoxic. 2% of 360,000 active. AID 686971;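 further: potency means the concentration at half of the fitted maximal effect; 0% = DMSO wells and -100% = cell-free medium wells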
#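 HT-1080-IDH1KD cells (IDH1 knocked down), 750/well in RPMI with 5% FBS, treated with compound 48 h at 37 degrees C. Viability by CellTiter-Glo luminescence, normalised to DMSO and no-cell wells; concentration-response curves classed.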
# IL1B secr inh: inflammasome signaling inhibition, IL-1 beta readout; activity change, % at 57.5 µM; AID 743279; 4.7% of 360,000 active; THP-1 LPS/ATP IL-1B secretion, AlphaLISA, 16 h; hits give low values; in the data active means activity change below about -50%; inconclusive means mostly about -30% to -49%
#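 Secreted IL-1B measured by AlphaLISA bead assay after 16 h compound exposure of THP-1 cells; compounds (final up to 57.5 uM) added 1 h before LPS (250 ng/mL) and ATP (1.25 mM) stimulation; lower signal means less secretion.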
# DT40 TDP1 no CPT: qHTS for Inhibitors of human tyrosyl-DNA phosphodiesterase 1 (TDP1): qHTS in cells in absence of CPT; Potency, µM (top dose mostly 46.2 µM), for inactives: at the top dose activity change, negative = growth inhibition, usual class: inhibitors; 15% of 420,000 active; DT40 Tdp1-/- hTDP1 cells, no CPT, ATP luminescence, 48 h; further: potency means the concentration at half of the fitted maximal effect; nearly all actives have a fitted effect of over 55% in size
#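 No-CPT arm: Tdp1-/-;hTDP1 DT40 cells (400/well) plus compounds, incubated ≥48 hr at 37 °C. Readout CellTiter-Glo luminescence.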
# Active calls of the source: *; ? = inconclusive; / = not tested or not shown; [ ] = another dose, or the depositor's remark. Unless noted, the call rests on the fitted dose curve; in most records, active means well fitted curve in the direction sought with a large enough effect; inconclusive means small, poorly fitted or top-dose-only effect, or another doubt; inactive means no such curve, though single readings can be large; an effect the other way counts as inactive or inconclusive. Unless noted, on the % scale 0 is the no-effect control and ±100 the full control effect.
SMILES,DT40 TDP1 CPT,HT1080NT lethal,uPA surface inh,HT1080 IDH1KD tx,IL1B secr inh,DT40 TDP1 no CPT
Cc1ccc(NC(=O)c2noc3c2CCc2ccccc2-3)cc1,-9%,-2%,1%,-1%,-4,-14%
Cc1ccc(C(C)C)cc1OCC(=O)NCCCn1ccnc1,?,20%,1%,20%,2,23µM*
COc1ccc(C2=Nc3ccccc3NC(=O)C2N(CCc2ccccc2)C(=O)c2cccs2)cc1 (configuration not stated),?,?,/,?,-12,?
C=CCC1[C@H](C)[C@H]2[C@@H]3CC[C@@H](C3)[C@H]2CN1S(=O)(=O)c1ccc(C)cc1 (some centres not stated),18µM*,-20%,-13%,?,46,?
Cn1c(=O)c2cc(NC(=O)NCc3ccc(F)cc3)ccc2n1C,-10%,23%,/,6%,-12,-14%
COc1cccc(/C=N/Nc2nc3ccccc3n3cnnc23)c1,-15%,10%,-13%,6%,16,?
CCN(CC)C(=O)c1sc2c(c1C)c(=O)n(-c1ccc(C)c(C)c1)c(=O)n2Cc1cc(=O)n2ccccc2n1,-16%,/,/,/,/,-13%
COc1ccc(N2CCN(C(=O)COC(=O)c3cccc(S(=O)(=O)Nc4cccc(C)c4)c3)CC2)cc1,16µM*,-2%,-8%,-4%,25,?
O=C(CCS(=O)(=O)c1cc2c(cc1Cl)NC(=O)CO2)NCc1ccc(F)cc1,-10%,-14%,7%,-3%,3,0%
Cc1ccc(Cn2cc(CN3CC(N(C)C)CS3(=O)=O)nn2)cc1 (configuration not stated),15%,13%,/,5%,18,-4%
CC1(C(=O)NS(=O)(=O)c2cccc(F)c2)CCN1C(=O)CCc1ccccc1 (configuration not stated),0%,28%,/,5%,12,-4%
CCC(=O)N1c2ccc(S(=O)(=O)CCC(=O)NCc3ccccc3OC)cc2CC1C (configuration not stated),?,/,/,/,/,-18%
CC(C)(C)NCC(O)Cn1cc(C=O)c2ccccc21 (configuration not stated),-7%,-6%,-13%,-1%,0,-1%
CCC(=O)Nc1ccc2c(c1)nc1n2CCN(CCOC)C1,-7%,-3%,6%,-13%,5,-22%
CCc1ccc(C)[n+](CC(=O)c2cccs2)c1,?,-5%,-8%,-3%,-58*,?
CN1CCN(C(=O)/C=C/c2ccc([N+](=O)[O-])o2)CC1,9.2µM*,?,?,21µM*,-58*,15µM*
COc1ccc(CCNC(=O)CSc2cccc3cccnc23)cc1OC,14%,0%,-7%,0%,-98*,-9%
CS(=O)(=O)N1CCc2cc(C(=O)Nc3ccc(COCC(F)(F)F)cc3)ccc21,18µM*,-24%,-12%,-4%,2,?
Cc1nc2c(-c3ccccc3)c(C)nn2c(C)c1CCC(=O)NC(C)CCc1ccco1 (configuration not stated),12µM*,1%,2%,-4%,?,9.2µM*
CCOC(=O)N1CCN(S(=O)(=O)c2ccc(OCC)c3ccccc23)CC1,16µM*,-7%,0%,?,-80*,23µM*
CCC1CN(CCNC(=O)c2cc(C)nn2CC)Cc2cc(OC)ccc2O1 (configuration not stated),-3%[9.04 µM],/,/,/,/,?
CC(=O)NCCNc1nc(-c2ccc3c(c2)OCO3)nc2ccccc12,8%,/,/,/,/,-9%
NC(=O)c1ccc(NC(=O)CNC(c2ccccc2)c2ccccc2)cc1,4%,7%,9%,0%,47,3%
CCOc1ccc(C(Nc2cccnc2)c2cc(Cl)c3cccnc3c2O)cc1 (configuration not stated),?,-26%,-3%,15µM*,0,15µM*
CCCCNC(=O)C[C@@H]1C[C@@]2(C(=O)OCC)CCC=C2N(CCC2=CCCCC2)C1=O,18µM*,0%,/,-18%,-23,?
SMILES,DT40 TDP1 CPT,HT1080NT lethal,uPA surface inh,HT1080 IDH1KD tx,IL1B secr inh,DT40 TDP1 no CPT
Cc1ccc(OCc2nc3ccccc3n2C(C(=O)NC(C)(C)C)c2ccncc2)cc1 (configuration not stated),-6%,16%,/,0%,-21,2%
N#C/C(=C\c1ccc(O)c(O)c1)C(=O)Nc1cccc2ncccc12,?,-9%,-6%,-25%,34,-12%
CCOC(=O)[C@]12CCC=C1N(CCC1=CCCCC1)C(=O)[C@H](CC(=O)NCCC(C)C)C2,?,5%,/,-15%,0,16µM*
CCN1CCCC1CNC(=O)c1ccc2c(c1)NC(=O)/C(=C\c1ccc(C)cc1)S2 (configuration not stated),?,?,-16%,0%,-15,16µM*
O=C(CN1CCN(C(c2ccccc2)c2ccccc2)CC1)NCc1ccccc1,5%,-12%,-2%,0%,-26,?
COc1cccc(NC(=O)c2nn(-c3ccc(C)cc3)c(=O)n(C)c2=O)c1,?,/,/,/,/,15µM*
S=C1SCN(CC2CC2)CN1CC1CC1,0.58µM*,?,-1%,-10%,-24,4.6µM*
O=C(Nc1ccc2nc(SCC(=O)N3CCCC3)sc2c1)c1cccc(F)c1,21µM*,/,/,/,/,15µM*
O=C(c1ccc2c(c1)OCCO2)N1CCN(c2nc(-c3cccs3)nc3ccccc23)CC1,11µM*,-19%,/,-11%,/,11µM*
CC(C)Cc1cc(C(=O)NCC2Cc3cc(F)cc(-c4ccccn4)c3O2)no1 (configuration not stated),11%[9.04 µM],/,/,/,/,-5%
CSc1nc(N(C)C)nc(N(C#N)CCOC(C)=O)n1,?,-17%,-11%,-10%,-15,?
C[C@@H]1COC(=O)[C@@H](NC(=O)OCC2c3ccccc3-c3ccccc32)C/C=C\C[C@@H](CC(=O)N(CCO)Cc2ccccc2)C(=O)N1,1.5µM*,-6%,?,-7%,-3,2.6µM*
C[C@@H](CN1CC(=O)NC(=O)C1)N1CC(=O)NC(=O)C1,-8%,/,/,/,/,?
Cc1cccn2c(=O)c3cc(C(=O)NCCN4CCOCC4)c(=N)n(CCCN4CCOCC4)c3nc12,-2%,-6%,-1%,0%,-25,?
Cc1cc(Nc2ccc3c(c2)OCCO3)n2nc(C)nc2n1,-16%,8%,20%,6%,23,-3%
Cc1ccc(S(=O)(=O)N(C)C)cc1NS(=O)(=O)c1ccc(Cl)s1,2%,-7%,1%,-3%,-21,-16%
